This is a sample that favours compounds with a hit; in the whole collection about 27% have one here.
CYP2C19 activ: human CYP2C19 activators, primary screen, biochemical, luminescence; Cytochrome P450 2C19 (Homo sapiens), P33261; recombinant CYP2C19, luciferin-H EGE luminescence; stronger effect = higher value; 0 = fully inhibited enzyme, 1 = untreated enzyme; activation factor at 5 µM; 96,000 tested, under 10 active;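 active means activation factor of at least 2 at 5 µM in the primary screen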;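 further: 0 = wells with 2.5 mM tranylcypromine and 1 = vehicle-only wells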
Cav32 inh: Cav3.2 calcium influx blockers – cell-based, Fluo-4 calcium fluorescence, FDSS, MLSMR library, primary screen; Voltage-dependent T-type calcium channel subunit alpha-1H (Homo sapiens), O95180; Cav3.2-expressing cells; stronger effect = lower value; B-score at 10 µM; 100,000 compounds, 4% hits; AID 449739, 2010;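 active means single-dose well whose peak fluorescence ratio is a statistical outlier from its plate by either plate-standardised score or position-corrected B-score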
CYP2C9 inh: blockers of cytochrome P450 2C9 activity – biochemical, luminescence, ADME assay, primary screen; P11712; inhibition, % at 5 µM; CYP2C9 Supersomes, luciferin-H conversion; AID 777, 2007; 96,000 compounds, 20% hits;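 active means blocking of liver enzyme CYP2C9 beyond about 50% at 5 µM, limit read from the data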
CYP2C19 inhib: blockers of cytochrome P450 2C19 activity – biochemical, luminescence, ADME assay, primary screen; P33261; CYP2C19 Supersomes, luciferin-H EGE luminescence, 30 min; inhibition, % at 5 µM; 96,000 compounds, 21% hits;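 active means CYP2C19 inhibition above a set limit at 5 µM in the primary screen, cut at about 50% in these data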;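 further: plate controls were negative control wells for no effect and 2.5 mM tranylcypromine positive control for full effect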
CYP2C9 activ: human CYP2C9 activators, primary screen, biochemical, luminescence; recombinant CYP2C9, luciferin-H conversion; stronger effect = higher value; factor 1 = untreated enzyme, 0 = blocked; 96,000 compounds, 1.4% hits; activation factor at 5 µM; AID 1024, 2008; Cytochrome P450 2C9 (Homo sapiens), P11712;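 active means activation factor of 2 or more for CYP2C9 at a 5 µM dose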;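 further: 0 = sulfaphenazole-blocked wells and 1 = vehicle-only wells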
* = called active by the depositor; . = not tested or not shown.

SMILES	CYP2C19 activ	Cav32 inh	CYP2C9 inh	CYP2C19 inhib	CYP2C9 activ
CCOC(=O)c1sc(=S)n(-c2ccccc2)c1SC	0.4	0.45	48	58*	0.5
CCOC(=O)N1CCN(C(=O)COc2ccc(S(=O)(=O)Nc3ccc(OCC)cc3)cc2)CC1	0.8	-0.038	51*	22	0.5
O=C(c1ccccc1)N1CCN(c2ccc(Cl)cc2)CC1	0	0.011	68*	98*	0.3
O=[N+]([O-])c1ccc(Sc2nccn2Cc2ccccc2)cc1	0	-0.91	70*	96*	0.3
Cn1c(=O)c(NCCc2ccccc2)c2c3c(cccc31)C(=O)c1ccccc1-2	0.2	-11*	98*	78*	0
COc1ccc(S(=O)(=O)N2Cc3ccccc3CC2C(=O)Nc2ccc(O)cc2)cc1OC (stereo not given)	0.2	0.37	91*	80*	0.1
COc1nnc(-c2ccc(N3CCOCC3)c(NC(=O)c3ccc(C)cc3)c2)c2ccccc12	0.7	-0.47	43	28	0.6
CC(=O)N1CCN(C(=O)Cn2c(=O)oc3ccccc32)CC1	0.9	1	9	8	0.9
O=C(NC1CCCCC1)NC1CC2CCC(C1)N2Cc1nnnn1Cc1ccc2c(c1)OCO2 (stereo not given)	0.8	.	6	20	0.9
CC1CCc2sc3ncnc(N4CCOCC4)c3c2C1 (stereo not given)	0	-1.1	61*	96*	0.4
CSCCC(C(=O)O)N1C(=O)c2ccc(C(=O)O)cc2C1=O (stereo not given)	0.1	0.29	-6	87*	1.1
CCc1nnc(NS(=O)(=O)c2ccc(NS(=O)(=O)c3ccc(NC(C)=O)cc3)cc2)s1	1.1	0.54	77*	-5	0.2
c1ccc(-n2nnnc2Oc2ccc(-n3ccnc3)cc2)cc1	0	-0.047	99*	100*	0
COc1cc(NC(=O)Cc2nn(C)c(=O)c3ccccc23)cc(OC)c1	0.7	-0.011	86*	35	0.1
O=C1C2C3c4ccccc4C(c4ccccc43)C2C(=O)N1c1nc(-c2ccccc2)cs1 (stereo not given)	0.8	-4.5	62*	24	0.4
Cc1ccc(S(=O)(=O)Nc2cc(C(C)C)c(O)cc2C)cc1	0.2	-0.97	36	84*	0.6
Cc1ccc(-c2nc(NC(=O)CSc3nnc(C)s3)ns2)cc1	0.3	0.079	44	65*	0.6
CS(=O)(=O)N(Cc1ccc(C(=O)Nc2ccccc2Sc2ccccc2)cc1)c1ccccc1	1	-0.37	39	4	0.6
CCOC(=O)C1=NN(c2ccccc2)C(=O)/C1=C\c1ccc(N(C)C)cc1	1	0.043	19	3	0.8
CC(=O)c1ccc(N2CCN(C(=O)C3CCN(S(=O)(=O)Cc4ccccc4)CC3)CC2)cc1	1	0.72	67*	4	0.3
Cc1nn(C(C)C(=O)N2CCc3ccccc3C2)c(=O)c2cc3occc3n12 (stereo not given)	0.5	0.61	4	52*	1
CSc1ccc(/C=C/C(=O)c2ccc(NC(C)=O)cc2)cc1	0.5	1.8	48	51*	0.5
CCSc1nc2c(cnn2-c2ccc(C)cc2)c(=O)[nH]1	1	.	-19	0	1.2
OCCNc1nc(Nc2ccccc2)nc2ccccc12	.	-0.92	.	.	.
CN1CCOc2cc(S(=O)(=O)Nc3ccc(F)cc3)ccc21	0.1	0.59	60*	87*	0.4
SMILES	CYP2C19 activ	Cav32 inh	CYP2C9 inh	CYP2C19 inhib	CYP2C9 activ
O=c1[nH]c(NCCO)nc2ncn(Cc3ccccc3)c12	1	-1.1e-05	-15	1	1.2
Cc1cc(C(=O)CSc2nc3ccccc3c(=O)n2C)c(C)n1Cc1ccc2c(c1)OCO2	0.2	-0.3	85*	76*	0.2
CC1(C)CC(=O)c2c(O)cc(OCc3ccc([N+](=O)[O-])cc3)cc2O1	1	.	3	-4	1
CCOC(=O)c1sc(-c2ccc(F)cc2)cc1N	0.1	1.4	83*	90*	0.2
CCCCOC(=O)c1cc(C)nc2ccc(Br)cc12	1	0.4	0	0	1
CCN(CC)CCCN1C(=O)c2oc3ccccc3c(=O)c2C1c1cc(OC)ccc1OC (stereo not given)	1.1	0.12	-8	-13	1.1
Cc1cc(S(=O)(=O)N2CCN(c3c(C)cccc3C)CC2)ccc1F	0	-4.3	98*	97*	0
O=C(CSC1=Nc2ccccc2C2=NC(CC(=O)NCc3ccco3)C(=O)N12)NCC1CCCO1 (stereo not given)	1.1	0.11	-2	-9	1
CC1CCN(Cc2ccc(NC(=O)C3CCN(c4nnc(-n5cccc5)s4)CC3)cc2)CC1	0.4	0.005	46	56*	0.5
COc1ccc(C)cc1NC(=O)c1ccc(N(C)S(C)(=O)=O)cc1	0.7	-0.096	-147	32	2.5*
Cc1cccc(NC(=O)C2CCCN2C(=O)Oc2ccccc2)c1C (stereo not given)	.	-0.42	.	.	.
COC(=O)c1ccc(NC(=O)C(C)Oc2ccccc2)cc1 (stereo not given)	0.6	-0.64	84*	42	0.2
CC(=O)Nc1cc(C(C)(C)C)c(O)c(C(C)(C)C)c1	0.8	0.2	88*	22	0.1
CCn1ncc(C2=NOC(C(=O)Nc3cccc(C(C)=O)c3)C2)c1C (stereo not given)	0.9	-4	9	8	0.9
CC(=O)c1cccc(NC(=O)CCS(=O)(=O)c2cccc3nsnc23)c1	0.5	0.043	35	50	0.7
Cc1cnc(C(=O)OCC(=O)Nc2cccc(Cl)c2)cn1	0.6	0.21	-2	40	1
O=C(NCc1nc2ccccc2[nH]1)C1=C[C@@H](C2CCCCC2)C[C@@H](OCCCCO)O1	.	-1.1	.	.	.
COc1ccc(-c2cc3ccccc3n2CC(O)CN2CCOCC2)cc1 (stereo not given)	0	-0.49	63*	95*	0.4
CCN(CC)CCCN1C(=O)C(O)=C(C(=O)c2cccs2)C1c1ccccn1 (stereo not given)	.	0.23	.	.	.
CCOC(=O)c1[nH]c(C)c(CN(CCc2ccccc2)S(C)(=O)=O)c1C	0.7	-0.37	56*	31	0.4
COc1ccc(C(=O)NCc2n[nH]c(=S)n2-c2ccccc2)cc1OC	0.8	-2.9	12	21	0.9
CCOC(=O)CNC(=O)C1c2ccccc2C(=O)N(c2ccc(OC)cc2)C1c1ccc(OC)cc1 (stereo not given)	0.8	-0.14	20	20	0.8
Cc1nn(-c2ccccc2)c2c1C1(C(=O)N(C)c3ccccc31)C(C#N)=C(N)O2 (stereo not given)	0.8	-1.2	56*	15	0.4
Cc1[nH]c2ccccc2c1SCC(=O)O	.	0.052	.	.	.

Assay outcomes as filed in PubChem.
